Test results taken from the supplement of paper PMC4466140.

Legend:
Experiment in all cases: SPOT peptide array binding signal intensity (averaged, normalized) (arbitrary units (background-subtracted, floor 0; scale differs between SH3 domains)); higher = stronger binding of the SH3 domain to the peptide
AgAbp1 = target: AgAbp1
How it was run: (§1)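 GST-fused SH3 domains from four yeast species were expressed in E. coli BL21(DE3), purified on glutathione Sepharose and incubated at 10 μg/ml overnight at 4°C in TBS-based blocking buffer on cellulose membranes carrying synthetic 15-mer peptides, with cysteines replaced by serines. Bound protein was detected with anti-GST antibody, an HRP anti-mouse secondary and luminol, then imaged and quantified with Genespotter. Binding signal is the normalized, background-subtracted spot intensity averaged over replicates, in arbitrary units that differ between domains.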

AgBbc1 = target: AgBbc1
How it was run: as §1

AgBem1-D1 = target: AgBem1-D1
How it was run: as §1

AgBzz1-D1 = target: AgBzz1-D1
How it was run: as §1

AgBzz1-D2 = target: AgBzz1-D2
How it was run: as §1

AgCyk3 = target: AgCyk3
How it was run: as §1

AgFus1 = target: AgFus1
How it was run: as §1

AgHof1 = target: AgHof1
How it was run: as §1

AgHse1 = target: AgHse1
How it was run: as §1

AgLsb1 = target: AgLsb1
How it was run: as §1

AgLsb4 = target: AgLsb4
How it was run: as §1

AgMyo5 = target: AgMyo5
How it was run: as §1

AgNbp2 = target: AgNbp2
How it was run: as §1

AgRvs167 = target: AgRvs167
How it was run: as §1

AgSho1 = target: AgSho1
How it was run: as §1

AgSla1-D1-D2 = target: AgSla1-D1-D2
How it was run: as §1

AgSla1-D3 = target: AgSla1-D3
How it was run: as §1

CaAbp1-D1 = target: CaAbp1-D1
How it was run: as §1

CaAbp1-D2 = target: CaAbp1-D2
How it was run: as §1

CaBbc1 = target: CaBbc1
How it was run: as §1

CaBem1-D1 = target: CaBem1-D1
How it was run: as §1

CaBzz1-D1 = target: CaBzz1-D1
How it was run: as §1

CaBzz1-D2 = target: CaBzz1-D2
How it was run: as §1

CaCyk3 = target: CaCyk3
How it was run: as §1

CaFus1 = target: CaFus1
How it was run: as §1

CaHof1 = target: CaHof1
How it was run: as §1

CaHse1 = target: CaHse1
How it was run: as §1

CaLsb1 = target: CaLsb1
How it was run: as §1

CaLsb4 = target: CaLsb4
How it was run: as §1

CaMyo5 = target: CaMyo5
How it was run: as §1

CaNbp2 = target: CaNbp2
How it was run: as §1

CaRvs167 = target: CaRvs167
How it was run: as §1

CaRvs167-3 = target: CaRvs167-3
How it was run: as §1

CaSho1 = target: CaSho1
How it was run: as §1

CaSla1-D1-D2 = target: CaSla1-D1-D2
How it was run: as §1

CaSla1-D3 = target: CaSla1-D3
How it was run: as §1

ScAbp1 = target: ScAbp1
How it was run: as §1

ScBbc1 = target: ScBbc1
How it was run: as §1

ScBem1-D1 = target: ScBem1-D1
How it was run: as §1

ScBzz1-D1 = target: ScBzz1-D1
How it was run: as §1

ScBzz1-D2 = target: ScBzz1-D2
How it was run: as §1

ScCyk3 = target: ScCyk3
How it was run: as §1

ScFus1 = target: ScFus1
How it was run: as §1

ScHof1 = target: ScHof1
How it was run: as §1

ScHse1 = target: ScHse1
How it was run: as §1

ScLsb1 = target: ScLsb1
How it was run: as §1

ScLsb2 = target: ScLsb2
How it was run: as §1

ScLsb3 = target: ScLsb3
How it was run: as §1

ScLsb4 = target: ScLsb4
How it was run: as §1

ScMyo3 = target: ScMyo3
How it was run: as §1

ScMyo5 = target: ScMyo5
How it was run: as §1

ScNbp2 = target: ScNbp2
How it was run: as §1

ScPex13 = target: ScPex13
How it was run: as §1

ScRvs167 = target: ScRvs167
How it was run: as §1

ScSho1 = target: ScSho1
How it was run: as §1

ScSla1-D1-D2 = target: ScSla1-D1-D2
How it was run: as §1

ScSla1-D3 = target: ScSla1-D3
How it was run: as §1

SpAbp1-D1 = target: SpAbp1-D1
How it was run: as §1

SpBbc1 = target: SpBbc1
How it was run: as §1

SpBzz1-D1 = target: SpBzz1-D1
How it was run: as §1

SpBzz1-D2 = target: SpBzz1-D2
How it was run: as §1

SpCyk3 = target: SpCyk3
How it was run: as §1

SpHof1 = target: SpHof1
How it was run: as §1

SpHof1-2 = target: SpHof1-2
How it was run: as §1

SpHof1-3 = target: SpHof1-3
How it was run: as §1

SpHse1 = target: SpHse1
How it was run: as §1

SpLsb1 = target: SpLsb1
How it was run: as §1

SpLsb4 = target: SpLsb4
How it was run: as §1

SpMyo1 = target: SpMyo1
How it was run: as §1

SpNbp2 = target: SpNbp2
How it was run: as §1

SpPex13 = target: SpPex13
How it was run: as §1

SpRvs167 = target: SpRvs167
How it was run: as §1

SpSla1-D1-D2 = target: SpSla1-D1-D2
How it was run: as §1

SpSla1-D3 = target: SpSla1-D3
How it was run: as §1

Binder: KKEKKPPKIPKKVYT
- SPOT peptide array binding signal intensity (AgAbp1): 2950
- SPOT peptide array binding signal intensity (AgBbc1): 9.5
- SPOT peptide array binding signal intensity (AgBem1-D1): 8
- SPOT peptide array binding signal intensity (AgBzz1-D1): 253
- SPOT peptide array binding signal intensity (AgBzz1-D2): 43
- SPOT peptide array binding signal intensity (AgCyk3): ≤ 0
- SPOT peptide array binding signal intensity (AgFus1): 1
- SPOT peptide array binding signal intensity (AgHof1): 29.2
- SPOT peptide array binding signal intensity (AgHse1): 35.5
- SPOT peptide array binding signal intensity (AgLsb1): ≤ 0
- SPOT peptide array binding signal intensity (AgLsb4): 1.5
- SPOT peptide array binding signal intensity (AgMyo5): ≤ 0
- SPOT peptide array binding signal intensity (AgNbp2): 19
- SPOT peptide array binding signal intensity (AgRvs167): 2.5
- SPOT peptide array binding signal intensity (AgSho1): 5
- SPOT peptide array binding signal intensity (AgSla1-D1-D2): ≤ 0
- SPOT peptide array binding signal intensity (AgSla1-D3): 4.5
- SPOT peptide array binding signal intensity (CaAbp1-D1): 892
- SPOT peptide array binding signal intensity (CaAbp1-D2): 1670
- SPOT peptide array binding signal intensity (CaBbc1): 88.5
- SPOT peptide array binding signal intensity (CaBem1-D1): 28
- SPOT peptide array binding signal intensity (CaBzz1-D1): 1950
- SPOT peptide array binding signal intensity (CaBzz1-D2): 2760
- SPOT peptide array binding signal intensity (CaCyk3): ≤ 0
- SPOT peptide array binding signal intensity (CaFus1): 99
- SPOT peptide array binding signal intensity (CaHof1): 1
- SPOT peptide array binding signal intensity (CaHse1): 110
- SPOT peptide array binding signal intensity (CaLsb1): 0.25
- SPOT peptide array binding signal intensity (CaLsb4): ≤ 0
- SPOT peptide array binding signal intensity (CaMyo5): 1.5
- SPOT peptide array binding signal intensity (CaNbp2): 10
- SPOT peptide array binding signal intensity (CaRvs167): 2
- SPOT peptide array binding signal intensity (CaRvs167-3): 4.5
- SPOT peptide array binding signal intensity (CaSho1): 13
- SPOT peptide array binding signal intensity (CaSla1-D1-D2): 79
- SPOT peptide array binding signal intensity (CaSla1-D3): ≤ 0
- SPOT peptide array binding signal intensity (ScAbp1): 901
- SPOT peptide array binding signal intensity (ScBbc1): 1
- SPOT peptide array binding signal intensity (ScBem1-D1): 16
- SPOT peptide array binding signal intensity (ScBzz1-D1): 98
- SPOT peptide array binding signal intensity (ScBzz1-D2): 9.5
- SPOT peptide array binding signal intensity (ScCyk3): ≤ 0
- SPOT peptide array binding signal intensity (ScFus1): ≤ 0
- SPOT peptide array binding signal intensity (ScHof1): 1.5
- SPOT peptide array binding signal intensity (ScHse1): 91
- SPOT peptide array binding signal intensity (ScLsb1): 4.75
- SPOT peptide array binding signal intensity (ScLsb2): 2
- SPOT peptide array binding signal intensity (ScLsb3): 256
- SPOT peptide array binding signal intensity (ScLsb4): ≤ 0
- SPOT peptide array binding signal intensity (ScMyo3): ≤ 0
- SPOT peptide array binding signal intensity (ScMyo5): 4.25
- SPOT peptide array binding signal intensity (ScNbp2): 2
- SPOT peptide array binding signal intensity (ScPex13): 11
- SPOT peptide array binding signal intensity (ScRvs167): 2
- SPOT peptide array binding signal intensity (ScSho1): 109
- SPOT peptide array binding signal intensity (ScSla1-D1-D2): 10
- SPOT peptide array binding signal intensity (ScSla1-D3): 14.5
- SPOT peptide array binding signal intensity (SpAbp1-D1): 396
- SPOT peptide array binding signal intensity (SpBbc1): 3.5
- SPOT peptide array binding signal intensity (SpBzz1-D1): 158

Binder: RVRKTHVPASKRPSG
- SPOT peptide array binding signal intensity (CaNbp2): 216
- SPOT peptide array binding signal intensity (CaRvs167): 1
- SPOT peptide array binding signal intensity (CaRvs167-3): 7.25
- SPOT peptide array binding signal intensity (CaSho1): 89
- SPOT peptide array binding signal intensity (CaSla1-D1-D2): 112
- SPOT peptide array binding signal intensity (CaSla1-D3): ≤ 0
- SPOT peptide array binding signal intensity (ScAbp1): 15.5
- SPOT peptide array binding signal intensity (ScBbc1): 15.5
- SPOT peptide array binding signal intensity (ScBem1-D1): 51
- SPOT peptide array binding signal intensity (ScBzz1-D1): 7.5
- SPOT peptide array binding signal intensity (ScBzz1-D2): ≤ 0
- SPOT peptide array binding signal intensity (ScCyk3): 51
- SPOT peptide array binding signal intensity (ScFus1): 117
- SPOT peptide array binding signal intensity (ScHof1): 1
- SPOT peptide array binding signal intensity (ScHse1): 469
- SPOT peptide array binding signal intensity (ScLsb1): 4.5
- SPOT peptide array binding signal intensity (ScLsb2): 7
- SPOT peptide array binding signal intensity (ScLsb3): 420
- SPOT peptide array binding signal intensity (ScLsb4): 5
- SPOT peptide array binding signal intensity (ScMyo3): 2
- SPOT peptide array binding signal intensity (ScMyo5): 1.5
- SPOT peptide array binding signal intensity (ScNbp2): 91.5
- SPOT peptide array binding signal intensity (ScPex13): ≤ 0
- SPOT peptide array binding signal intensity (ScRvs167): 2.17
- SPOT peptide array binding signal intensity (ScSho1): 230
- SPOT peptide array binding signal intensity (ScSla1-D1-D2): 510
- SPOT peptide array binding signal intensity (ScSla1-D3): 8.5
- SPOT peptide array binding signal intensity (SpAbp1-D1): 249
- SPOT peptide array binding signal intensity (SpBbc1): ≤ 0
- SPOT peptide array binding signal intensity (SpBzz1-D1): 41
- SPOT peptide array binding signal intensity (SpBzz1-D2): ≤ 0
- SPOT peptide array binding signal intensity (SpCyk3): ≤ 0
- SPOT peptide array binding signal intensity (SpHof1): 89.5
- SPOT peptide array binding signal intensity (SpHof1-2): ≤ 0
- SPOT peptide array binding signal intensity (SpHof1-3): 247
- SPOT peptide array binding signal intensity (SpHse1): 112
- SPOT peptide array binding signal intensity (SpLsb1): 3.75
- SPOT peptide array binding signal intensity (SpLsb4): 224
- SPOT peptide array binding signal intensity (SpMyo1): 4.25
- SPOT peptide array binding signal intensity (SpNbp2): 78
- SPOT peptide array binding signal intensity (SpPex13): 2
- SPOT peptide array binding signal intensity (SpRvs167): 1.17
- SPOT peptide array binding signal intensity (SpSla1-D1-D2): 4
- SPOT peptide array binding signal intensity (SpSla1-D3): ≤ 0
